Potency and affinity values are given separately. Results filed as inconclusive are left out. Entries that show only a call come without a potency. Values without a mark were called inactive. Active and inactive are the calls of the source. The rule behind the calls is not given here.
assay: OVCAR-3 cell viability loss – plate reader, dry powder samples, PAX8 inhibitor project, dose response (AID 743044); settings: NIH:OVCAR-3 ovarian cancer cell viability; max activity: at 35 µM, active compounds read low unless noted; series mostly up to 50 µM

SMILES	max activity	outcome
C[C@H]1CCCCO[C@H](CN(C)C(=O)C2CCCCC2)[C@@H](C)CN([C@@H](C)CO)C(=O)c2cc(NC(=O)Nc3ccc(F)cc3)ccc2O1	-23.8%	
Cc1ccc2cccc(NS(=O)(=O)c3ccccc3)c2n1		inactive
O=C(/C=C/c1ccccc1)Nc1cccc(C(=O)O)c1		inactive
O=C(NCCc1ccccc1)c1ccc2c(c1)OCCCO2		inactive
Cc1ccc(S(=O)(=O)Nc2ccc3c(c2)CC(=O)N([C@@H](C)CO)C[C@H](C)[C@@H](CN(C)C(=O)Nc2ccc(C(F)(F)F)cc2)O3)cc1	7.6% [at 2.1 µM, active compounds read low]	

assay: toxicity toward immortalized ovarian surface epithelium – cell-based, plate reader, dry powder samples, cytotoxicity control for PAX8 inhibitor project, dose response (AID 743045); settings: IOSE-T80 ovarian epithelial cells; series mostly up to 35 µM;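 note: more negative values mean more cell killing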

SMILES	outcome
C[C@@H]1CCCCO[C@H](CN(C)C(=O)Cc2ccccc2)[C@@H](C)CN([C@@H](C)CO)C(=O)c2cc(NC(=O)Nc3ccc(C(F)(F)F)cc3)ccc2O1	inactive
O=S(=O)(c1ccccc1F)N1CC[C@@H]2[C@H]1c1cc(-c3cccc(F)c3)ccc1N[C@@H]2CO	inactive
Cc1ccc(S(=O)(=O)Nc2ccc3c(c2)C(=O)N([C@@H](C)CO)C[C@@H](C)[C@H](CN(C)Cc2ccc(C(F)(F)F)cc2)OCCCC[C@H](C)O3)cc1	inactive
COc1ccc(CN(C)C[C@H]2OCCCC[C@@H](C)Oc3ccc(NC(=O)Nc4ccc(F)cc4)cc3C(=O)N([C@@H](C)CO)C[C@@H]2C)cc1	inactive
C[C@@H]1CN([C@H](C)CO)C(=O)c2cc(NC(=O)Nc3ccc(C(F)(F)F)cc3)ccc2O[C@@H](C)CCCCO[C@@H]1CN(C)C(=O)c1ccccc1	inactive
C[C@H]1CCCCO[C@H](CN(C)C(=O)C2CCCCC2)[C@@H](C)CN([C@@H](C)CO)C(=O)c2cc(NC(=O)Nc3ccc(F)cc3)ccc2O1	inactive
COc1cc(/C=C2\SC(=S)N(CCC(=O)N3CCCCC3)C2=O)cc(OC)c1OC	inactive
C[C@@H]1CN([C@H](C)CO)C(=O)c2cc(NC(=O)NC3CCCCC3)ccc2O[C@@H](C)CCCCO[C@H]1CN(C)Cc1ccc(C(F)(F)F)cc1	inactive
COc1ccc(S(=O)(=O)N(C)C[C@H]2OCCCC[C@H](C)Oc3ccc(NS(=O)(=O)c4ccc(F)cc4)cc3C(=O)N([C@@H](C)CO)C[C@@H]2C)cc1	inactive
CO[C@@H]1CN(C)C(=O)c2cc(NC(=O)c3ccc(-c4ccccc4)cc3)ccc2OC[C@H](C)NC[C@H]1C	inactive
Cc1noc(C)c1S(=O)(=O)Nc1ccc2c(c1)C(=O)N([C@H](C)CO)C[C@H](C)[C@@H](CN(C)C(=O)Nc1ccc(C(F)(F)F)cc1)OCCCC[C@H](C)O2	inactive
Cc1ccc(S(=O)(=O)N(C)C[C@@H]2Oc3cc(C#Cc4ccncc4)ccc3S(=O)(=O)N([C@H](C)CO)C[C@H]2C)cc1	inactive
O=C(/C=C/c1ccccc1)Nc1cccc(C(=O)O)c1	inactive
Cc1ccccc1S(=O)(=O)N1CC[C@@H]2[C@H](CO)Nc3ccc(-c4cccc(F)c4)cc3[C@@H]21	inactive
C[C@H](CO)N1C[C@H](C)[C@@H](CN(C)C(=O)C2CCCCC2)OCCCC[C@H](C)Oc2ccc(NS(=O)(=O)c3ccc(Cl)cc3)cc2C1=O	inactive
Cc1cc(C)c2sc(NNC(=O)c3ccc(S(=O)(=O)N4CCc5ccccc5C4)cc3)nc2c1	inactive
Cc1ccc(S(=O)(=O)Nc2ccc3c(c2)CC(=O)N([C@@H](C)CO)C[C@H](C)[C@@H](CN(C)C(=O)Nc2ccc(C(F)(F)F)cc2)O3)cc1	inactive
CN(C)CCN(C(=O)/C=C/c1cccs1)c1nc2c(F)cc(F)cc2s1	inactive
C[C@H](CO)N1C[C@H](C)[C@@H](CN(C)Cc2ccc(Cl)c(Cl)c2)Oc2ccc(NS(=O)(=O)c3ccccc3)cc2CC1=O	inactive
Cc1ccc(S(=O)(=O)Nc2ccc3c(c2)nc(CCN2CCCC2)n3C)cc1	inactive
C[C@@H]1CN([C@H](C)CO)C(=O)c2cc(NC(=O)Nc3ccccc3)ccc2O[C@@H](C)CCCCO[C@@H]1CN(C)Cc1ccc(C(F)(F)F)cc1	inactive
Cc1ccc(S(=O)(=O)N(C)C[C@@H]2Oc3cc(C#Cc4ccncc4)ccc3S(=O)(=O)N([C@H](C)CO)C[C@@H]2C)cc1	inactive
CC(C)CC#Cc1ccc2c(c1)O[C@H](CN(C)Cc1ccc(C(=O)O)cc1)[C@@H](C)CN([C@H](C)CO)S2(=O)=O	inactive
Cc1cc(NC(=O)CCCS(=O)(=O)c2nc(-c3cccs3)cc(C(F)(F)F)n2)no1	inactive
COc1ccccc1C#Cc1ccc2c(c1)O[C@H](CN(C)Cc1cccnc1)[C@H](C)CN([C@@H](C)CO)S2(=O)=O	inactive
C[C@@H]1CCCCO[C@H](CN(C)Cc2ccc(C(F)(F)F)cc2)[C@H](C)CN([C@@H](C)CO)C(=O)c2cc(NS(=O)(=O)c3ccc(F)cc3)ccc2O1	inactive

assay: A2780 cell killing – plate reader, dry powder samples, cytotoxicity control, dose response (AID 743046); settings: A2780 ovarian cancer cytotoxicity; series mostly up to 35 µM

SMILES	outcome
O=S(=O)(c1ccccc1F)N1CC[C@@H]2[C@H]1c1cc(-c3cccc(F)c3)ccc1N[C@@H]2CO	inactive
Cc1ccc(S(=O)(=O)Nc2ccc3c(c2)C(=O)N([C@@H](C)CO)C[C@@H](C)[C@H](CN(C)Cc2ccc(C(F)(F)F)cc2)OCCCC[C@H](C)O3)cc1	inactive
O=C(Nc1ccc(F)cc1)N1CCCCN2[C@@H](CO)[C@@H](c3ccc(C#Cc4ccccc4)cc3)[C@@H]2C1	inactive
C[C@@H]1CN([C@H](C)CO)C(=O)c2cc(NC(=O)Nc3ccc(C(F)(F)F)cc3)ccc2O[C@@H](C)CCCCO[C@@H]1CN(C)C(=O)c1ccccc1	inactive
C[C@H]1CCCCO[C@H](CN(C)C(=O)C2CCCCC2)[C@@H](C)CN([C@@H](C)CO)C(=O)c2cc(NC(=O)Nc3ccc(F)cc3)ccc2O1	inactive
COc1ccc(S(=O)(=O)Nc2ccc3c(c2)C(=O)N([C@H](C)CO)C[C@H](C)[C@H](CN(C)Cc2ccc(C(F)(F)F)cc2)OCCCC[C@H](C)O3)cc1	inactive
Cc1ccc(-c2csc(NC3OC(=O)c4ccccc43)n2)cc1 (stereo not given)	inactive
COc1cccc(S(=O)(=O)N2C[C@@H]3N[C@H](C2)C3c2ccc(/C=C/c3ccccc3)cc2)c1 (stereo not given in full)	inactive
CN1c2ccc(-c3ccccc3)cc2[C@H]2[C@H](CCN2C(=O)NC2CCCCC2)[C@@H]1CO	inactive
COc1ccc(S(=O)(=O)N(C)C[C@H]2OCCCC[C@H](C)Oc3ccc(NS(=O)(=O)c4ccc(F)cc4)cc3C(=O)N([C@@H](C)CO)C[C@@H]2C)cc1	inactive
Cc1noc(C)c1S(=O)(=O)Nc1ccc2c(c1)C(=O)N([C@H](C)CO)C[C@H](C)[C@@H](CN(C)C(=O)Nc1ccc(C(F)(F)F)cc1)OCCCC[C@H](C)O2	inactive
Cc1ccc(S(=O)(=O)N(C)C[C@@H]2Oc3cc(C#Cc4ccncc4)ccc3S(=O)(=O)N([C@H](C)CO)C[C@H]2C)cc1	inactive
O=C1/C(=C/c2ccccc2F)SC(=S)N1CC(=O)N1CCCCC1c1cccnc1 (stereo not given)	inactive
O=C(/C=C/c1ccccc1)Nc1cccc(C(=O)O)c1	inactive
O=C(NCCc1ccccc1)c1ccc2c(c1)OCCCO2	inactive
C[C@H](CO)N1C[C@H](C)[C@@H](CN(C)C(=O)C2CCCCC2)OCCCC[C@H](C)Oc2ccc(NS(=O)(=O)c3ccc(Cl)cc3)cc2C1=O	inactive
Cc1ccc(S(=O)(=O)Nc2ccc3c(c2)CC(=O)N([C@@H](C)CO)C[C@H](C)[C@@H](CN(C)C(=O)Nc2ccc(C(F)(F)F)cc2)O3)cc1	inactive
CN(C)CCN(C(=O)/C=C/c1cccs1)c1nc2c(F)cc(F)cc2s1	inactive
C[C@H](CO)N1C[C@H](C)[C@@H](CN(C)Cc2ccc(Cl)c(Cl)c2)Oc2ccc(NS(=O)(=O)c3ccccc3)cc2CC1=O	inactive
Cc1ccc(S(=O)(=O)Nc2ccc3c(c2)nc(CCN2CCCC2)n3C)cc1	inactive
C[C@@H]1CN([C@H](C)CO)C(=O)c2cc(NC(=O)Nc3ccccc3)ccc2O[C@@H](C)CCCCO[C@@H]1CN(C)Cc1ccc(C(F)(F)F)cc1	inactive
Cc1ccc(S(=O)(=O)N(C)C[C@@H]2Oc3cc(C#Cc4ccncc4)ccc3S(=O)(=O)N([C@H](C)CO)C[C@@H]2C)cc1	inactive
CC(C)CC#Cc1ccc2c(c1)O[C@H](CN(C)Cc1ccc(C(=O)O)cc1)[C@@H](C)CN([C@H](C)CO)S2(=O)=O	inactive
COc1ccccc1C#Cc1ccc2c(c1)O[C@H](CN(C)Cc1cccnc1)[C@H](C)CN([C@@H](C)CO)S2(=O)=O	inactive

Source: PubChem BioAssay
